Compounds with a hit are over-represented: about 2.2% of the library has one in this group of screens.
TDP43 rescue: qHTS of TDP-43 Inhibitors; Potency, µM (doses to about 46.1 µM), without a hit: at the top dose growth rescue (activation), actives largely listed as activators; AID 652104, 2013; TDP-43 expressing yeast growth rescue, BacTiter-Glo, 24 h; hit rate 1.8% among 410,000; also: % of control where 0% means no effect; nearly all actives have a fitted effect of over 50% in size
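Cell-based yeast growth screen: TDP-43 expression induced in galactose, inoculum OD600=0.02 after raffinose pregrowth to mid-log. Read-out BacTiter-Glo luminescence at 24 hr, 30 deg C; inhibition of toxicity seen as signal increase.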
Abeta rescue: qHTS for compounds that reverse cellular toxicity of Amyloid beta (A-beta) peptide in yeast: Primary Screen; yeast expressing A-beta42, growth rescue, OD600, 48 h; response scale: 0% DMSO, 100% iron-clioquinol control; Potency, µM (doses to about 46.1 µM), usual class: activators; hit rate 0.063% among 410,000; also: nearly all actives have a fitted effect of over 55% in size
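Yeast A-beta toxicity model in growth medium with pinned compounds, 48 h at 30 C; growth read as absorbance at 600 nm. Normalized to FeCl3/clioquinol equimolar mix (positive) and DMSO (negative).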
FUS yeast rescue: qHTS for Suppressors of FUS Proteinopathy: Primary screen using FUS-linked yeast assay; Potency, µM (doses to about 76.6 µM), usual class: activators; hit rate 0.24% among 390,000; S. cerevisiae FUS-expressing, growth rescue, OD600, 24 h;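 also: plate controls were DMSO vehicle for no effect and reference control for full effect; nearly all actives have a fitted effect of over 55% in size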
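Absorbance at 600 nm, taken 24hr after compound addition, measured rescue of FUS-yeast growth at 30C. Induction used 2% galactose with seeding at OD 0.005. Controls: CP55940 from 92uM final, DMSO only.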
aSyn rescue: qHTS of alpha-syn Inhibitors; Yeast expressing alpha-synuclein, growth rescue, BacTiter-Glo, 24 h; Potency, µM (top dose mostly 46.1 µM), inactives show at the highest dose growth rescue (activation), actives largely listed as activators; hit rate 0.14% among 370,000; AID 652106, 2013; also: % of control where 0% means no effect; nearly all actives have a fitted effect of over 65% in size
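Readout is rescue of growth in alpha-synuclein-expressing yeast, so inhibitors of toxicity appear as activators. Growth after 24 hr at 30 deg C in galactose medium is quantified by luminescence.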
Mito fusion yeast: qHTS Assay for Small Molecule Inhibitors of Mitochondrial Division or Activators of Mitochondrial Fusion | S. cerevisiae fusion-defective mutant growth rescue, CellTiterGlo 48 h | hit rate 0.23% among 320,000 | Potency, µM (doses to about 46.1 µM), without a hit: top-dose growth rescue (activation), hits mostly activators; also: % of control where 0% means no effect; nearly all actives have a fitted effect of over 45% in size
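Compounds are tested for their ability to restore growth of mitochondrial fusion-defective yeast strains at non-permissive 37C in YPEG medium over 48 hours. Viability is quantified by luciferase luminescence.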
Active calls of the source: *; i = inactive; ? = inconclusive; . = not tested or not shown; [ ] = remark or other dose. Calls follow the shape of the dose curve; as a rule, active = well fitted curve in the direction sought with a large enough effect; inconclusive = small, poorly fitted or top-dose-only effect, or another doubt; inactive = no such curve, though single readings can be large; an effect the other way counts as inactive or inconclusive. Potency is read from the fitted curve at half-maximal effect.

SMILES	TDP43 rescue	Abeta rescue	FUS yeast rescue	aSyn rescue	Mito fusion yeast
CCCCCCCCCCN(CCCCCCCCCC)c1ccc(/C=C/c2ccnc3ccccc23)cc1	.	.	.	-3%	.
COc1cc(/C=C/C(=O)N2CCC=CC2=O)cc(OC)c1OC	22µM*	i	i	13%	-11%
COc1cccc(NC(=O)c2nc(SC)ncc2Cl)c1	2%	i	i	-15%	4%
CCn1c(=O)c2cc(C(=O)NC3CCCCCC3)sc2c2ccccc21	16µM*	i	i	.	.
COc1ccc(-c2cc(OC(=O)c3cccc(Cl)c3)c3c(C)oc(C)c3c(=O)c2)cc1OC	-6%	i	?	.	.
C[C@]12c3[nH]c4ccc(Cl)cc4c3CCN1C(=O)[C@@H](CC(=O)NCC13CC4CC(CC(C4)C1)C3)C[C@@H]2C(=O)N1CCCCC1	19%	i	i	16µM*	.
Cc1nc2cc(C(=O)N3CCN(C(=O)C(C)(C)C)CC3)ccc2n1C1CCCC1	.	.	i	.	.
COc1cccc(C(O)c2nc(-c3ccccc3)cs2)c1 (stereo not drawn)	16µM*	i	i	21%	.
Cc1ccc(-c2nc3sc(CCNC(=O)c4ccc(Br)o4)c(C)n3n2)cc1	18µM*	i	?	.	.
Cc1nc([N+](=O)[O-])c(Br)n1CC(=O)c1ccc(Br)cc1	11µM*	i	i	7%	-3%
CCCCC[C@]12Cc3ccccc3C(O1)c1c(cc(C)oc1=O)O2	.	.	.	.	-3%[9.22 µM]
COc1ccccc1-c1sc2cc3c(cc2c1C#CCO)OCO3	22µM*	i	?	0%	?
CC1=NNC(=O)/C1=C\c1cn(-c2ccccc2)nc1-c1ccc(Cl)cc1	10µM*	i	.	-26%	-16%
O=[N+]([O-])c1ccc(Cl)c(S(=O)(=O)/N=C(/Sc2ccc(Br)cc2)c2ccccc2)c1	.	.	.	-14%	.
O=c1c2c3c(sc2nc2n1CCCCC2)CCCC3	13µM*	i	i	-4%	11%
CSc1ccccc1OCc1cc(C(=O)NCc2csc(C(C)C)n2)no1	?	i	i	-2%	-3%
CC(=O)Nc1ncnc2c1c(-c1ccc(Cl)cc1)nn2C(C)(C)C	9%	i	i	3.5µM*	8%
CC(C)(C)NC(=S)NNC(=O)[C@H]1C[C@@H]1c1ccccc1	20%	i	i	1%	-2%
COC(=O)c1ccc(CSc2nnc(CS(=O)Cc3ccc(Br)cc3)n2-c2ccccc2)cc1 (stereo not drawn)	25µM*	i	.	25%	10%
CC(C)Oc1ccc(-c2nc(-c3cccnc3)no2)cc1	.	.	.	3%	.
O=c1c2ccccc2nc(/C=C/c2ccc(Br)cc2)n1CCCO	?	i	i	-2%	?
O=C(CC1SC(=Nc2cccc3ccccc23)N(Cc2ccccn2)C1=O)Nc1ccccc1Br (stereo not drawn)	?	?	i	13%	-2%
CC(=O)Nc1ccc(C(=O)OCc2ccc(Br)cc2)cc1	27%	i	.	-28%	16µM*
CCCCC(=O)N(C)c1c(CC)nc2c(OCC(=O)c3ccc(Cl)cc3Cl)cccn12	6%	i	32µM*	-11%	.
CCOC(=O)c1cccc(NC(=O)c2cc3cc4ccc(C)cc4nc3o2)c1	-5%	i	i	.	.
OC(c1cccc(Cl)c1)c1nc(/C=C/c2ccccc2)cs1 (stereo not drawn)	8.9µM*	i	i	-14%	.
Cc1ccc(-c2cc(-c3n[nH]c(=S)o3)c3ccccc3n2)cc1	?	i	i	-14%	?

Source: PubChem
